The results in this text go back to PubChem BioAssay (NCI).

Test systems include DU-145 prostate; K-562 leukemia; MALME-3M melanoma; MDA-MB-231 breast; RXF 393 renal; SF-268 CNS; SF-295 CNS; SF-539 CNS; UACC-257 melanoma; M14 melanoma; HCT-15 colon; HT29 colon; SNB-75 CNS; SNB-19 CNS; U251 CNS; PC-3 prostate; SK-MEL-5 melanoma; UACC-62 melanoma; LOX IMVI melanoma; SK-MEL-28 melanoma.
What all share (assay): NCI-60 one-dose screen, 48 h (100 = growth as untreated, 0 = no growth, -100 = all killed)
Holding throughout (details): 10 µM unless noted

The panel holds about 83,000 compounds, 20% with a hit somewhere; the sample as a whole holds those more often.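 In brief: 96-well plates, 48 h treatment, single concentration, percent growth endpoint.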 Unmarked numbers belong to inactive results. Activity calls are given as the source filed them. Rule for the calls: active = growth percent below 10; inactive = the rest.

On to `COc1ccc2c(c1)N=c1c-2cc2c(O)[nH]c(=S)n2c1=O`, for which the growth in the test with DU-145 prostate was 50.8%; with K-562 leukemia, 19.7%; in the test with MALME-3M melanoma, 54.8%; in the test with MDA-MB-231 breast, 42.1%; in the test on RXF 393 renal, 11.4%; with SF-268 CNS it was 84.4%. The growth in the test on SF-295 CNS was 26.1%; in the test with SF-539 CNS it was -7.78% (active); with UACC-257 melanoma, 53.4%; in the test on M14 melanoma, 40%; in the test on HCT-15 colon it was 27.3%; in the test with HT29 colon, 12.3%. The growth in the test on SNB-75 CNS is 6.9% (active); in the test with SNB-19 CNS, 59.8%; in the test with U251 CNS it was 30.9%; in the test with PC-3 prostate, 37.7%; in the test with SK-MEL-5 melanoma, 13.5%; in the test on UACC-62 melanoma, 34.4%. In addition, the figures for the growth in the test on LOX IMVI melanoma and in the test with SK-MEL-28 melanoma were 32.6% and 72.6%, respectively.

`COc1ccc(N=Nc2c(N)nn3c(-c4ccc(F)cc4)ccnc23)cc1`: the growth with DU-145 prostate was 79.9%; with K-562 leukemia, 71.9%; in the test with MALME-3M melanoma, 40.4%; in the test on MDA-MB-231 breast it was 77.2%; in the test with RXF 393 renal, 106%; in the test with SF-268 CNS, 83.5%. Moreover, the growth in the test on SF-295 CNS was 87.7%; with SF-539 CNS, 67.5%; in the test on UACC-257 melanoma it was 81.8%; in the test with M14 melanoma it was 51.3%; in the test with HCT-15 colon, 54%; in the test on HT29 colon, 58.6%. The growth in the test with SNB-75 CNS is 110%; in the test on SNB-19 CNS, 97.1%; with U251 CNS, 69.8%; in the test with PC-3 prostate, 82.2%; in the test on SK-MEL-5 melanoma, 91.1%; with UACC-62 melanoma, 71.3%. In addition, the results for the growth in the test on LOX IMVI melanoma and in the test on SK-MEL-28 melanoma were 86.8% and 63.1%, respectively.

Regarding `CC1=C(C(=O)OC(C)C)C(c2ccc(O)cc2)NC(=O)N1` (centres undefined), the growth is 111% in the test on DU-145 prostate; 98.5% in the test with K-562 leukemia; 102% in the test on MALME-3M melanoma; 101% in the test with MDA-MB-231 breast; 104% in the test on RXF 393 renal; 115% in the test with SF-268 CNS. Further, the growth in the test on SF-295 CNS was 105%; in the test with SF-539 CNS it was 101%; with UACC-257 melanoma, 96.5%; with M14 melanoma, 99.8%; with HCT-15 colon, 105%; in the test with HT29 colon, 107%. Moreover, the growth in the test with SNB-75 CNS was 115%; in the test with SNB-19 CNS, 95%; in the test with U251 CNS, 103%; with PC-3 prostate, 92.1%; in the test on SK-MEL-5 melanoma, 107%; with UACC-62 melanoma, 95.4%. In addition, the growth with LOX IMVI melanoma was 98%; in the test with SK-MEL-28 melanoma, 112%.

In the case of `COc1ccc2oc(=O)c(-c3csc(N/N=C(\C)c4cc(OC)c(OC)c(OC)c4)n3)cc2c1`, the growth in the test with DU-145 prostate is 101%; in the test on K-562 leukemia it was 92.3%; in the test on MALME-3M melanoma, 85%; in the test on MDA-MB-231 breast, 86.8%; in the test on RXF 393 renal it was 85.7%; with SF-268 CNS, 99.3%. Further, the growth with SF-295 CNS was 92%; in the test with SF-539 CNS, 103%; with UACC-257 melanoma it was 106%; in the test on M14 melanoma, 91.9%; in the test on HCT-15 colon, 86.8%; with HT29 colon, 113%. For the same compound, the growth is 154% in the test with SNB-75 CNS; 86.6% in the test with SNB-19 CNS; 92.3% in the test on U251 CNS; 67.6% with PC-3 prostate; 69.6% in the test on SK-MEL-5 melanoma; 93.1% in the test with UACC-62 melanoma. Further, the growth in the test on LOX IMVI melanoma is 86.6%; with SK-MEL-28 melanoma, 102%.

Take `COC(=O)c1cc(C(C)=O)n2c3ccccc3c3ccccc3c12`: the growth with DU-145 prostate is 67%; in the test with K-562 leukemia, 85.9%; in the test with MALME-3M melanoma, 84.6%; in the test on MDA-MB-231 breast, 33.2%; in the test with RXF 393 renal, 11.8%; in the test with SF-268 CNS, 59.5%. The growth in the test with SF-295 CNS is 56%; with SF-539 CNS it was 28.5%; in the test on UACC-257 melanoma it was 118%; with M14 melanoma, 72.1%; in the test on HCT-15 colon, 71.3%; with HT29 colon, 92.6%. For the same compound, the growth in the test with SNB-75 CNS is -12.2% (active); with SNB-19 CNS, 42.9%; with U251 CNS it was 80.6%; with PC-3 prostate it was 56.5%; in the test on SK-MEL-5 melanoma, 21.9%; in the test with UACC-62 melanoma it was 67%. Moreover, the growth in the test with LOX IMVI melanoma is 64.7%; in the test with SK-MEL-28 melanoma it was 92.4%.

As to `COc1ccc(N=Nc2c(N)nn3c(-c4ccc([N+](=O)[O-])cc4)ccnc23)cc1`, the growth in the test with DU-145 prostate was 105%; in the test on K-562 leukemia it was 95.1%; in the test with MALME-3M melanoma, 93%; with MDA-MB-231 breast, 98.5%; in the test on RXF 393 renal it was 109%; in the test on SF-268 CNS, 98.8%. Besides, the growth was 97.5% in the test with SF-295 CNS; 99.2% in the test with SF-539 CNS; 97.3% in the test on UACC-257 melanoma; 104% with M14 melanoma; 101% in the test with HCT-15 colon; 96.3% with HT29 colon. Also, the growth with SNB-75 CNS is 85.4%; in the test on SNB-19 CNS it was 108%; in the test with U251 CNS it was 107%; in the test with PC-3 prostate it was 101%; in the test with SK-MEL-5 melanoma, 94.2%; in the test on UACC-62 melanoma, 94.5%. The growth is 99.9% in the test with LOX IMVI melanoma and 101% with SK-MEL-28 melanoma.

Regarding `CC1CCc2c(sc3nc(SCC(=O)c4cccc([N+](=O)[O-])c4)n(-c4ccccc4)c(=O)c23)C1` (centres undefined), the growth with DU-145 prostate was 63.1%; with K-562 leukemia, 57.1%; with MALME-3M melanoma, 111%; with MDA-MB-231 breast it was 10.1%; in the test on RXF 393 renal, 99.9%; in the test with SF-268 CNS, 73.2%. Besides, the growth with SF-295 CNS was 74.2%; in the test on SF-539 CNS, -10.9% (active); in the test with UACC-257 melanoma, 97.8%; in the test with M14 melanoma, 80.6%; with HCT-15 colon, 73.6%; in the test with HT29 colon, 67.9%. Moreover, the growth in the test with SNB-75 CNS is 85.8%; in the test on SNB-19 CNS, 59%; in the test on PC-3 prostate, 82.1%; in the test on SK-MEL-5 melanoma, 82.6%; in the test on UACC-62 melanoma it was 91.9%; with LOX IMVI melanoma, 53.7%. For the same compound, the growth with SK-MEL-28 melanoma is 101%.

In the case of `O=C(CSc1nnc(-c2ccc(-c3nc4ccc(Cl)cc4[nH]3)cc2)o1)Nc1ccccc1`, the growth in the test with DU-145 prostate is 6.69% (active); in the test with K-562 leukemia, 12.3%; in the test on MALME-3M melanoma it was 2.32% (active); in the test with MDA-MB-231 breast, -52% (active); in the test with RXF 393 renal, -40.6% (active); in the test with SF-268 CNS, 49.1%. For the same compound, the growth in the test with SF-295 CNS was 75.7%; in the test on SF-539 CNS, -92.8% (active); in the test on UACC-257 melanoma, 47.7%; in the test with M14 melanoma, 4.09% (active); in the test on HCT-15 colon, 25.2%; in the test on HT29 colon it was 41%. The growth is -16.8% (active) in the test on SNB-75 CNS; -42.4% (active) in the test with SNB-19 CNS; -79.2% (active) in the test with U251 CNS; -13.6% (active) in the test with PC-3 prostate; 13.2% in the test with SK-MEL-5 melanoma; 7.34% (active) in the test with UACC-62 melanoma. Moreover, the values for the growth in the test with LOX IMVI melanoma and with SK-MEL-28 melanoma were -65.6% (active) and -89.2% (active), respectively.
